Laboratory results published in PubChem BioAssay (NCI).
The panel holds about 83,000 compounds, 20% with a hit somewhere; the sample as a whole holds those more often.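 Plates (96-well) were seeded with cells, treated with compound at one concentration, and incubated for 48 hours before percent growth was determined.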 Values without a mark were called inactive. Active and inactive are the calls of the source. How the source made its calls: active means growth percent below 10; inactive means the rest.

tested on: MDA-MB-435 melanoma; assay: NCI-60 one-dose screen, 48 h (100 = growth as untreated, 0 = no growth, -100 = all killed); settings: 10 µM unless noted

| Structure (SMILES) | growth |
| --- | --- |
| C/C(=C(/c1ccc(O)cc1)c1ccc(OCCN2CCCC2)cc1)c1ccccc1 | 39.9% |
| CCCCCCCCCc1cc(CN2CCCCC2)c(O)c(CN2CCCCC2)c1 | 78.4% |
| CCCCN(CC)CCCCCCCCCCN1CCCc2cc(OC)ccc21 | 14.5% |
| COc1ccc2nc(NC(=O)c3cccnc3Nc3cc(OC)c(OC)c(OC)c3)sc2c1 | 7.52% (active) |
| CCN(CC)CCC(=O)c1ccc(OC)c2ccccc12 | 102% |
| COc1ccc(/C=C2\N=C3Sc4cc(Cl)ccc4C(=O)N3C2=O)cc1 | 102% |
| Nc1c(C(=O)Nc2ccccc2)sc2nc3c(cc12)CN(CCc1ccccc1)CC3 | 102% |
| CC(C)Oc1nc2c(c(=O)n(C)c(=O)n2C)n1C | 105% |

tested on: SW-620 colon; assay: as above; settings: 10 µM unless noted

| Structure (SMILES) | growth |
| --- | --- |
| OCC1C2C=CC(C2)C1CO (stereo unspecified) | 98% |
| Fc1ccc(Cc2ccc(F)cc2)cc1 | 99.1% |
| O=c1ccc2cc3ccccc3cc2[nH]1 | 97.4% |
| COc1ccc(-c2nn(-c3ccccc3)cc2/C=C/C(=O)OCc2cn(-c3ccc(F)c(Cl)c3)nn2)cc1 | 100% |
| COc1ccccc1N1CCN(CCn2c(=O)c3c(c4ccccc4n3C)n(C)c2=O)CC1 | 98.9% |
| CCCCCCCCCCNC(=O)CCl | 93.3% |
| N=S(=O)(NC(=O)c1ccc(Cl)cc1Cl)c1ccc(Br)s1 (stereo unspecified) | 80.9% |
| CCOC(=O)/C=C/C(=O)[C@H](CC(C)C)NC(=O)[C@H](Cc1ccccc1)NC(=O)OCc1ccccc1 | 13.8% |
| COC1/C=C\OC2(C)Oc3c(C)c(O)c4c(O)c(c(CN(C)CCO)c(O)c4c3C2=O)NC(=O)/C(C)=C\C=C/C(C)C(O)C(C)C(O)C(C)C(OC(C)=O)C1C (stereo unspecified) | 105% |
| COc1nc2c(cc1S(=O)(=O)c1ccccc1)CCc1c-2cnn1Cc1ccccc1 | 74.1% |
| O=S(=O)(NCCCNc1cc(-c2cn(-c3ccccc3)nc2-c2ccccc2)ccn1)c1ccc(C(F)(F)F)cc1 | 71.1% |
| N#CC1=C(N)Oc2c(ccc3ccccc23)C1c1cccs1 (stereo unspecified) | 23.8% |
| CCN(CC)CCCNc1cc(OC)cc2nc3cc(Cl)ccc3nc12 | -36.9% (active) |
| O=C(CN1CCN(c2cc3c(cc2F)c(=O)c(C(=O)O)cn3C2CC2)CC1)Nc1nc(-c2ccc(Cl)cc2)cs1 | 26.2% |
| O=C1CC(c2nc3ccccc3[nH]2)CN1C1CCCCC1 (stereo unspecified) | 106% |
| COc1cc(OC)c(/C=C/c2cc[n+](C)c3ccccc23)c(OC)c1 | 19.8% |
| CCN(CC)c1ccc(CNc2cc(C)nc3ccc(OC)cc23)cc1 | -74.6% (active) |
| CCCCCN(CCCCC)CCC[C@@H](C)[C@H]1CC[C@H]2[C@@H]3[C@H](OCCCN)C[C@@H]4C[C@H](OCCCN)CC[C@]4(C)[C@H]3C[C@H](OCCCN)[C@]12C | 45.9% |
| COc1cc(OC)c(/C=C/S(=O)(=O)Cc2ccc(OC)c(N)n2)c(OC)c1 | 25.5% |

| Structure (SMILES) | growth |
| --- | --- |
| CC(=O)C1=C(O)C=C2Oc3c(C(=O)/C=C/c4cc(C(F)(F)F)cc(C(F)(F)F)c4)c(O)c(C)c(O)c3[C@]2(C)C1=O | -10.2% (active) |
| Cc1cc(Nc2nc(N3CCOCC3)nc3ccccc23)n[nH]1 | 79.3% |
| COc1cc(OC)c(/C=C/C(=O)c2c(OC)cc(OC)cc2OC)c(OC)c1 | 8.71% (active) |
| c1ccc(CSc2ncnc3nc[nH]c23)nc1 | 113% |
| C=C(CN1CCN(c2cccc(C(F)(F)F)n2)CC1)c1ccc(C(=O)Nc2ccccc2N)cc1 | 55.2% |
| CN1CCOCCOCCOc2ccccc2NC(=O)c2nc(cnc2N)-c2ccc(cc2)S1(=O)=O | 48.7% |
| COc1cc(/C=N/N(C)C)ccc1O | 90.7% |
| O=C(/C=C/c1ccc(B(O)O)cc1)/C=C/c1ccc(B(O)O)cc1 | -25.2% (active) |
| CCC(=O)OCc1cccc(OC)c1 | 108% |
| COc1cnc2c(c1)C(=O)c1c-2n(CCCBr)c(=O)c2cc([N+](=O)[O-])ccc12 | 12.1% |
| C/C(=C(/c1ccc(O)cc1)c1ccc(OCCN2CCCC2)cc1)c1ccccc1 | 67.8% |
| CCCCCCCCCc1cc(CN2CCCCC2)c(O)c(CN2CCCCC2)c1 | 69.8% |
| CCCCN(CC)CCCCCCCCCCN1CCCc2cc(OC)ccc21 | 22.7% |
| COc1cc(NC(N)=NCC(C)(C)COc2ccc(C(F)(F)F)cc2)cnc1C#N | 69.9% |
| COc1ccc2nc(NC(=O)c3cccnc3Nc3cc(OC)c(OC)c(OC)c3)sc2c1 | 27.8% |
| CCN(CC)CCC(=O)c1ccc(OC)c2ccccc12 | 93% |
| COc1ccc(/C=C2\N=C3Sc4cc(Cl)ccc4C(=O)N3C2=O)cc1 | 97.1% |
| Nc1c(C(=O)Nc2ccccc2)sc2nc3c(cc12)CN(CCc1ccccc1)CC3 | 91.3% |
| CC(C)Oc1nc2c(c(=O)n(C)c(=O)n2C)n1C | 102% |
